We go through 69 compounds from PubChem BioAssay AID778 (Sanford-Burnham Center for Chemical Genomics, 2007).

Structures are written as SMILES. Screen size: about 96,000 compounds; about 20,000 (21%) were called active. Not all results are given here. Values without a mark were called inactive.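 Rule for the calls: active = CYP2C19 inhibition above a set limit at 5 µM in the primary screen (cut at about 50% in these data); inactive = the rest.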

Sequence of Cytochrome P450 2C19 (Homo sapiens) (P33261 whole entry, looked up): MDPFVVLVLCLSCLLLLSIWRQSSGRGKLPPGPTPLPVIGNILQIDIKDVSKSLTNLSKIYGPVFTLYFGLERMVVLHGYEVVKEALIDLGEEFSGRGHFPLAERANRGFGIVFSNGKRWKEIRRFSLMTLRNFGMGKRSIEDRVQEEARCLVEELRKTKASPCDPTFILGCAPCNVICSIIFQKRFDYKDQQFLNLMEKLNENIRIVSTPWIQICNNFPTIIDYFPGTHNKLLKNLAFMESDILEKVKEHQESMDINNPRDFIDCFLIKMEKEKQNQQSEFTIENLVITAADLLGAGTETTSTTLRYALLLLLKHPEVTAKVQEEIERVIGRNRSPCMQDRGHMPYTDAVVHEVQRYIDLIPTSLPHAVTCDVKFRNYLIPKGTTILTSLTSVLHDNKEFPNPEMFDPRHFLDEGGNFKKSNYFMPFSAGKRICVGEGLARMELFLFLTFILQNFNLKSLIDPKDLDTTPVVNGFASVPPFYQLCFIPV

This assay has as its target Cytochrome P450 2C19 (Homo sapiens) (UniProt P33261). Put plainly: blockers of cytochrome P450 2C19 activity – biochemical, luminescence, ADME assay, primary screen (AID 778).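 Note: plate controls were negative control wells for no effect and 2.5 mM tranylcypromine positive control for full effect.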 Particulars: CYP2C19 Supersomes, luciferin-H EGE luminescence, 30 min; at 5 µM; hits give high values.
On to `CSc1nnc(-c2ccncc2)n1CCCN1CCCC1=O`, for which the inhibition was -0.2%.

`CCOC(=O)C1CCN(Cc2coc3ccc(Cl)cc3c2=O)CC1`: the inhibition was 6.5%.

As for `CC1=NN(c2cccc(Cl)c2)C(=O)C12CC(C)=C(C)CS2` (centres undefined), the inhibition was 90% (active).

For `C=CCn1c(COc2ccccc2)nnc1SCC(=O)NCC(=O)OCC`, the inhibition is -8.4%.

As for `CC(C)C1C2=C(CC(C)(C)CC2=O)ON1c1ccccc1` (centres undefined), the inhibition is 34.7%.

For the compound `CCOC(=O)c1ccc(NC(=O)CSc2ncccn2)cc1`, the inhibition was 26.9%.

In the case of `COc1cc2c(cc1OC)C(C(=O)NCc1ccco1)C1c3ccccc3CCN1C2=O` (centres undefined), the inhibition is 10.7%.

For `Cc1ccc(Cc2c(C)nc3nc(SCC(=O)NCCN4CCOCC4)nn3c2C)cc1`, the inhibition was -3.1%.

Consider `CC(Cc1cccs1)NC(=O)NC1CCCCC1` (centres undefined), for which the inhibition was 21%.

For `COc1ccc(-n2cnc3cc(NCc4ccco4)ccc32)cc1`, the inhibition is 42.6%.

As to `COc1ccc2ccccc2c1CNCc1ccccn1`, the inhibition is 15.9%.

`O=S(=O)(CCc1nc2ccccc2o1)c1ccc(Cl)cc1`: the inhibition is 30.1%.

`O=S(=O)(c1cccc2nonc12)N1CCN(c2cccc(Cl)c2)CC1`: the inhibition was 1.5%.

As for `CCC(C)NC(=O)CCCc1ccccc1` (centres undefined), the inhibition is 58.1% (active).

`O=C(CCN1C(=O)c2ccncc2C1=O)Nc1ccc2c(c1)OCCO2`: the inhibition was 2.4%.

Turning to `Cc1ccc(-c2noc(CSc3nnc(-c4ccccc4)n3C)n2)cc1`, the inhibition was 88.2% (active).

Turning to `CSCCC(NC(=O)c1ccco1)C(=O)OCC(=O)Nc1ncc(Cl)c(C)c1Cl` (centres undefined), the inhibition is 12.9%.

Consider `Cc1ccc(S(=O)(=O)c2nc(NCCCn3ccnc3)sc2Cl)cc1`, for which the inhibition was 99.4% (active).

Take `CCOC(=O)c1c(C(C#N)C#N)cc(C)nc1C`: the inhibition is -4.1%.

As for `Cn1nnc(NC(=O)CSc2ncn[nH]2)n1`, the inhibition is -2%.

As to `COc1nc(N=C(N)N)nc2c(C)cccc12`, the inhibition is -8.7%.

`CC(=O)N1Cc2ccccc2CC1C(=O)O` (centres undefined): the inhibition was -21.6%.

As to `COc1cc(C(=O)OC(C)C(=O)NCC2CCCCC2)cc(NC(=O)c2ccco2)c1OC` (centres undefined), the inhibition was 38.3%.

Consider `N#CCCN(CCC#N)c1nnc(-c2ccccc2)s1`, for which the inhibition was 29%.

Regarding `CCn1c(=O)cc(OCC(=O)NCCCN2CCN(c3cccc(Cl)c3)CC2)c2ccccc21`, the inhibition was 26.7%.

Consider `COc1ccc(-c2cc(C(=O)NC(C(=O)O)C(C)C)c(C)o2)cc1OC` (centres undefined), for which the inhibition is 6.4%.

Take `CCC1(CC)NC(=O)N(CC(=O)OCC(=O)Nc2ccc(C(F)(F)F)cc2)C1=O`: the inhibition was -6.3%.

Turning to `O=C(CN1CCN(c2ccccn2)CC1)NCc1cccs1`, the inhibition was 34.7%.

Consider `COc1ccc(Nc2cc(C)nc(-n3nc(C)cc3C)n2)cc1`, for which the inhibition was 46%.

As to `O=C(NCCCN1CCOCC1)c1cnn2c(-c3ccccc3)cc(-c3ccccc3)nc12`, the inhibition was -3.7%.

As to `COc1ccc(N(CC(=O)NC2CCCCC2)S(=O)(=O)c2c(C)[nH]c(=O)[nH]c2=O)cc1`, the inhibition was 11.3%.

For the compound `O=c1c2ccccc2nnn1CSc1nnnn1-c1ccccc1`, the inhibition was 74.2% (active).

As for `Cc1ccc(Oc2ccc(N)cc2)cc1`, the inhibition was 87.9% (active).

On to `OC(CN1C2=NCCCN2c2ccccc21)c1ccc(Br)cc1` (centres undefined), for which the inhibition was 11.9%.

Consider `COc1ccc(CCNC(=O)CSc2nnc(-c3cccc(F)c3)o2)cc1OC`, for which the inhibition was 95.8% (active).

As for `O=C(COc1ccc(Cl)cc1)NCCC1=CCCCC1`, the inhibition is 26.8%.

Regarding `N/C(=N\OC(=O)Nc1ccc(Cl)c(Cl)c1)c1ncc(C(F)(F)F)cc1Cl`, the inhibition was -13.4%.

Consider `CCCCN1C(=O)/C(=C2/C=CC=CN2C)SC1=S`, for which the inhibition is 30.2%.

With `CCOC(=O)c1nnn(-c2nc(OC)nc(N(C)C)n2)c1-c1ccccc1`, the inhibition was 27.7%.

Take `Cc1noc(C)c1COC(=O)Cn1c(C)nc2ccccc21`: the inhibition was 17.3%.

For `Cc1noc(/C=C/N(C)C)c1S(=O)(=O)N1CCCC(C(=O)NCc2ccco2)C1` (centres undefined), the inhibition was 39.6%.

In the case of `CCC(C)NC(=O)C1CCC(=O)N1Cc1ccc(C)cc1` (centres undefined), the inhibition was 28.1%.

For the compound `CCOc1ccc(CC(=O)Nc2ccc(S(=O)(=O)Nc3cc(C)on3)cc2)cc1OCC`, the inhibition was 2%.

As to `Cc1cc(Oc2ccccc2)nc(N2CCOCC2)n1`, the inhibition is 94.5% (active).

For `Oc1ccc2nc(Cc3ccccc3)[nH]c2c1`, the inhibition was 23.6%.

For the compound `COC(=O)c1ccccc1NC(=O)CN(Cc1ccccc1)S(C)(=O)=O`, the inhibition was 17.1%.

On to `CC1(C)CC(=O)C=C(NCCN2CCNCC2)C1`, for which the inhibition is -7.9%.

As to `O=C(COc1cc(Cl)c(Cl)cc1Cl)NC(=O)NC1CCCC1`, the inhibition was -6.2%.

With `N#Cc1ccc(CSc2nnc(-c3ccccn3)n2-c2ccc(Cl)cc2)cc1`, the inhibition is 18.3%.

On to `CCCCn1c(=S)[nH]c2ncccc2c1=O`, for which the inhibition was 10.8%.

As to `CO/N=C/c1ccc(N2CCN(C(=O)c3cccc(Cl)c3)CC2)c([N+](=O)[O-])c1`, the inhibition was 33.8%.

Consider `CCCc1nc2ccccc2c(C(=O)OCC(=O)c2ccc3c(c2)NC(=O)CO3)c1CC`, for which the inhibition was -9.7%.

For the compound `Cc1cc(C)c(C#N)c(SCS(=O)c2ccc(C(C)(C)C)cc2)n1` (centres undefined), the inhibition was 78.5% (active).

As for `CSc1cccc(NC(=O)C2CCCN2S(=O)(=O)c2ccc3c(c2)CCC(=O)N3)c1` (centres undefined), the inhibition is 56.8% (active).

For `O=C(CCc1ccccc1)NCc1cccnc1`, the inhibition was 18.2%.

For `CC(NC(=O)C1CCC(CNc2c(N3CCOCC3)c(=O)c2=O)CC1)c1ccccc1` (centres undefined), the inhibition is -2.1%.

In the case of `CCC(CC)C(=O)Nc1cc(C(=O)OC)cc(C(=O)OC)c1`, the inhibition was 1.1%.

Regarding `CCN1CCCC1CNc1ncnc2c1[nH]c1ccc(F)cc12` (centres undefined), the inhibition was 14.6%.

Take `Cc1cc(C)n(C(=O)c2ccc(S(=O)(=O)N3CCCC3)cc2)n1`: the inhibition was 68.7% (active).

For `C=CCNc1nnc(SCC(=O)N2CCCCC2)c2ccccc12`, the inhibition was 50.6% (active).

As to `CCOC(=O)N1CCN(CC(=O)c2c(C)[nH]c3ccccc23)CC1`, the inhibition is 88% (active).

Consider `O=C(NCc1ccc(Cl)cc1)c1cc(=O)nc2sc(-c3ccccc3)nn12`, for which the inhibition was 4.6%.

Consider `CCCCCCn1c(CN2CCCC(C)C2)nc2c1c(=O)n(C)c(=O)n2C` (centres undefined), for which the inhibition was 2.2%.

Take `CS(=O)(=O)N1CCN(C(=O)Cc2ccccc2)CC1`: the inhibition was 16.8%.

As for `Cc1ccn2cc(-c3nonc3C)cc2c1`, the inhibition was 50.1% (active).

As to `O=C(CN1C(=O)NC2(CCCC2)C1=O)Nc1ccc(F)c(F)c1F`, the inhibition was 0.4%.

In the case of `Cc1nc2ccc(NC(=O)N3CCC(c4ccccc4)C3)cc2nc1C` (centres undefined), the inhibition is 28.5%.

As for `COc1ccc(C(=O)Nc2ncc3c(n2)-c2ccccc2CC3)cc1`, the inhibition is 5.2%.

In the case of `O=C(CSc1n[nH]c(-c2cccnc2)n1)Nc1ccnc2ccccc12`, the inhibition is 15%.
